The panel holds about 83,000 compounds, 20% with a hit somewhere; the sample as a whole holds those more often.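 Testing used 96-well plates and a 48-hour single-concentration exposure. Example: -40 means 40% of the starting cells died.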 Active and inactive are the calls of the source. The calls were made as follows: active = growth percent below 10; inactive = the rest.
Columns and labels:
Test in all cases: NCI-60 one-dose screen, 48 h (100 = growth as untreated, 0 = no growth, -100 = all killed)
Settings in all cases: 10 µM unless noted
[1] = test system: SR leukemia
[2] = test system: RPMI-8226 leukemia
[3] = test system: OVCAR-8 ovarian
[4] = test system: OVCAR-5 ovarian
[5] = test system: OVCAR-4 ovarian
[6] = test system: SK-OV-3 ovarian
[7] = test system: IGROV1 ovarian
[8] = test system: OVCAR-3 ovarian
[9] = test system: NCI/ADR-RES ovarian
[10] = test system: T-47D breast
[11] = test system: BT-549 breast
[12] = test system: MDA-MB-435 melanoma
[13] = test system: MCF7 breast
[14] = test system: HCT-116 colon
[15] = test system: HCC-2998 colon
[16] = test system: KM12 colon
[17] = test system: MDA-MB-468 breast
[18] = test system: SW-620 colon

Measured: growth

N#Cc1c(-c2cccc(O)c2O)cc(-c2ccc3ccccc3c2)[nH]c1=O
inactive: [1] 12.1% | [2] 60.9% | [3] 69.8% | [4] 79.5% | [5] 69.5% | [6] 77.6% | [7] 48.8% | [8] 18.9% | [9] 90.6% | [10] 68.9% | [11] 52.8% | [12] 72% | [13] 59.8% | [14] 34.5% | [15] 74.3% | [16] 19.5% | [17] 58.6%

Cn1cc(NC(=O)c2cc(NC(=O)c3ccc(C#Cc4ccccc4)cc3)cn2C)cc1C(=O)NCCCN1CCOCC1
active: [1] -34.3% | [2] -42.6% | [12] -56.6% | [18] -44.3% | [13] -93.1% | [14] -87.3% | [15] -56% | [16] 3.14% | [17] -69.7%
inactive: [3] 38.9% | [4] 83.2% | [5] 63% | [6] 83.2% | [7] 66.8% | [8] 46% | [9] 90% | [10] 22.2% | [11] 73.5%

O=C(O)c1ccc(-c2ccc(/C=N/NC(=O)c3[nH]c4ccc(Br)cc4c3-c3ccccc3)s2)cc1
active: [1] 0.386% | [8] 2.13% | [11] 8.87% | [12] 4.27% | [13] 7.47% | [15] -66% | [16] -14.8%
inactive: [2] 12.1% | [3] 20.2% | [4] 35.5% | [5] 22.5% | [6] 16.8% | [7] 14.7% | [9] 19.9% | [10] 16% | [14] 11.1%

CCN1C(=O)/C(=N\N=C(/C)c2ccc3c(c2)Nc2ccccc2S3)c2cc(Cl)ccc21
active: [17] 9.33%
inactive: [1] 60.8% | [2] 48% | [3] 68.1% | [4] 83.7% | [5] 41.6% | [6] 108% | [7] 69.9% | [8] 55.6% | [9] 68.8% | [10] 34.3% | [11] 48.8% | [12] 29.6% | [18] 85.9% | [13] 17.6% | [14] 48.8% | [15] 102% | [16] 47.3%

CC(C)c1ccc2c(N)c(C(=O)Nc3cccc(C(F)(F)F)c3)sc2n1
inactive: [1] 40.4% | [2] 32.1% | [3] 90.7% | [4] 85% | [5] 78.1% | [6] 87.2% | [7] 108% | [8] 94.1% | [9] 71.7% | [10] 51.8% | [11] 112% | [12] 82.5% | [13] 70.3% | [14] 81.4% | [15] 73.1% | [16] 43.2%

COc1ccc(-c2ccnc(SCc3cc4cc(Cl)ccc4[nH]c3=O)n2)cc1
active: [6] -2.33% | [11] -18.5%
inactive: [1] 92.5% | [2] 73.8% | [3] 34.1% | [4] 135% | [5] 10.1% | [7] 95.8% | [8] 58.2% | [9] 44.8% | [10] 62.1% | [12] 68.5% | [18] 69.1% | [13] 73% | [14] 26.6% | [15] 100% | [16] 94.7% | [17] 54.9%

COc1ccc(/C=C2\C(=O)Nc3ccc(Cl)cc32)cc1OCc1ccccn1
inactive: [1] 31.4% | [2] 39.5% | [3] 31.6% | [4] 50% | [6] 63.3% | [7] 45.5% | [8] 51.6% | [9] 27.3% | [10] 51.9% | [11] 46.1% | [12] 75.1% | [13] 34.7% | [14] 21.1% | [15] 79.6% | [16] 75.2% | [17] 59%
active: [5] 8.08%

C#C[C@]1(O)CC[C@H]2[C@@H]3CC=C4c5sc(-c6ccc([N+](=O)[O-])cc6)nc5CC[C@]4(C)[C@H]3CC[C@@]21C
inactive: [3] 11.3% | [4] 12.5% | [5] 46.5% | [6] 53% | [7] 26.4% | [9] 25.7% | [10] 24.9% | [11] 36.8% | [12] 26.7%
active: [1] 1.72% | [2] -10.7% | [8] -25.2% | [18] -12.5% | [13] 0.614% | [14] 0.46% | [15] -49.2% | [16] -27.1% | [17] -17.8%

CC(=O)Oc1ccccc1C(=O)[Se]CC(=O)Nc1cccc(C(F)(F)F)c1
inactive: [1] 31.2% | [2] 35.6% | [5] 39.6% | [10] 56.5% | [15] 60% | [16] 25.3%
active: [3] -46.6% | [4] -30.9% | [6] 0.121% | [7] -64.9% | [8] -12% | [9] -63.8% | [11] -91% | [12] -29.7% | [13] 3.36% | [14] -47.7%

Cc1ccc(S(=O)(=O)c2nc(S(=O)(=O)c3ccc(C)cc3)c(Cl)s2)cc1
active: [1] 3.18% | [2] -32.7% | [3] 9.84% | [5] -26.1% | [8] -87.5% | [10] -24.6% | [18] -63.1% | [13] -57.1% | [14] -46.2% | [17] -78.8%
inactive: [4] 31.6% | [6] 133% | [7] 44.8% | [9] 29.5% | [11] 26.3% | [12] 50.5% | [15] 58.8% | [16] 23.9%

C=C1CC[C@@H]2[C@]3(C)COC(c4cn[nH]c4-c4ccccc4)O[C@@H]3CC[C@@]2(C)[C@@H]1C/C=C1/C(=O)OCC1O (some centres not stated)
active: [1] -18.9% | [2] -28.6% | [12] 1.5% | [13] -28.3% | [14] -20.3% | [16] -11.3%
inactive: [3] 33% | [4] 22.6% | [5] 11.5% | [6] 107% | [7] 30.6% | [8] 34.7% | [9] 37.8% | [10] 19.3% | [11] 52.2% | [15] 16.9%

COc1cc(CNC(=O)/C=C/c2ccc3c(c2)OCO3)ccc1OCc1cn(-c2cccc(C(F)(F)F)c2)nn1
active: [3] -9.92% | [9] 4.67% | [11] -10.7% | [14] -25.3% | [15] 8.65% | [17] -21.4%
inactive: [1] 41.5% | [2] 40.9% | [4] 36.6% | [5] 34.9% | [6] 47.4% | [7] 44.7% | [8] 42.9% | [10] 17.1% | [12] 39.9% | [13] 12.2% | [16] 48.8%

N/C(=N\c1nc2ccccc2s1)NC(=O)Nc1ccc(Cl)cc1Cl
active: [1] 5.8% | [2] -1.62% | [3] -79.3% | [4] -73.2% | [5] -87.7% | [6] -91.5% | [7] -68.5% | [8] -95.5% | [9] -84.8% | [10] -10.7% | [11] -17.6% | [12] -97.3% | [18] -67.9% | [13] -4.93% | [14] -79.6% | [15] -25.4% | [16] -64.4% | [17] -48.6%

COc1ccc(/C=C/c2nc3ccccc3c(=O)n2CC(=O)Nc2ccc(Cl)cc2)cc1
inactive: [1] 70.8% | [2] 84% | [3] 27% | [4] 92.7% | [5] 17.2% | [6] 78.7% | [7] 96.5% | [8] 50% | [9] 56.1% | [10] 66.5% | [11] 63.6% | [12] 90.5% | [18] 73.9% | [14] 35.4% | [15] 116% | [16] 61.3%

O=C1/C(=C/C2=Cc3ccccc3OC2)SC(=S)N1c1ccccc1F
inactive: [1] 91% | [2] 85.7% | [3] 110% | [4] 108% | [5] 107% | [6] 95.3% | [7] 103% | [8] 109% | [9] 109% | [10] 95% | [11] 77.8% | [12] 108% | [18] 112% | [13] 78.4% | [14] 96.4% | [15] 109% | [16] 102% | [17] 99%

Brc1ccc(-c2n(Cc3ccc4ccccc4c3)c(-c3ccccc3)c(-c3ccccc3)[n+]2Cc2ccc3ccccc3c2)cc1
active: [1] -36.8% | [2] -38% | [3] -77.4% | [4] -100% | [5] -83.3% | [6] -96.7% | [7] -81.7% | [8] -79% | [9] -78.2% | [10] -76.7% | [11] -96.7% | [12] -91% | [18] -86% | [13] -69.8% | [14] -97.9% | [15] -88.9% | [16] -93.4% | [17] -71.2%

O=C(C1=CNC(=S)NC1c1ccc(O)cc1)c1cc2ccccc2oc1=O (configuration not stated)
inactive: [1] 75.5% | [2] 88.7% | [3] 100% | [4] 109% | [5] 96.1% | [6] 93.2% | [7] 108% | [8] 101% | [9] 106% | [10] 112% | [11] 83.7% | [12] 105% | [18] 104% | [14] 101% | [15] 102% | [16] 95.8% | [17] 99.5%

From PubChem BioAssay (NCI)
